This is part of a sample that, as a whole, favours compounds with a hit. Of some 83,000 tested, about 20% had one in any assay.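 For each line, cells grew in 96-well plates with the test compound present at a single concentration for 48 hours.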 Unmarked numbers belong to inactive results. Calls of active or inactive are those of the source.
Test system: U251 CNS
Assay: NCI-60 one-dose screen, 48 h (100 = growth as untreated, 0 = no growth, -100 = all killed)
Settings: 10 µM unless noted
Protocol: Growth inhibition of the U251 human tumor cell line is measured as a screen for anti-cancer activity. Cells are grown in 96 well plates and exposed to the test compound for 48 hours. Compounds are tested at a single concentration, which is 10^-5 M for most compounds. The reported endpoint is percent growth (GI% or GIPRCNT), where numbers from 0 - 100% represent growth inhibition, and numbers from -100% - 0 represent cell death. For example, a value of 40 represents 60% growth inhibition. A value of 0 means no net growth occurred over the course of the experiment. A value of -40 indicates 40% of cells at the beginning of the experiment died by the end of the experiment. A value of -100 means all cells are dead at the end of the experiment.
NCI-60 Human Tumor Cell Lines Screen was performed using the standard one-dose NCI protocol, which is described in more detail at https://dtp.cancer.gov/discovery_development/nci-60/default.htm.
Compounds with GIPRCNT values below 10 were considered active. Activity score was based on GIPRCNT using the following formula: […]
Score is 0 for GIPRCNT values of 100 or above, 50 for GIPRCNT values of 0, and 100 for GIPRCNT values of -100.

Going from `Cn1c2ccc(Cl)cc2c2nn(C(=O)c3ccccc3)c(=O)nc21` to `Oc1ccc(Cl)cc1CNc1nc2ccccc2[nH]1`, the growth falls from 103% to 55%.

Compared with `O=C1C(Cl)=C(NCCCN2CCOCC2)C(=O)c2ccccc21`, `CCN1CCN(c2nc3ccccc3c3c(=O)c4cc(F)ccc4sc23)CC1` is lower in growth: 98.3% for the first, 46.5% for the second.

Going from `O=C1N/C(=C\c2ccccc2)c2ncccc21` to `O=C1NC(=O)C(CSc2ccccc2)(c2ccccc2)N1` (stereo not given), the growth falls from 104% to 96.7%.

Compared with `O=C(N/N=C(\CS(=O)(=O)c1ccccc1)c1cc2ccccc2oc1=O)c1ccccc1`, `O=c1oc2ccccc2cc1-c1csc(N=Nc2c(O)[nH]c3ccc(Cl)cc23)n1` is lower in growth: 96.3% for the first, 94.6% for the second.

First: Cc1ccc(NS(=O)(=O)c2ccc(-c3cnc(C4CC4)o3)cc2)cc1
Second: COc1ccc(C2CC(c3cc(OC)c(OC)c(OC)c3)=NN2c2ccc(S(N)(=O)=O)cc2)cc1 (stereo not given)
The growth of the first is lower: 39.9% for the first, 53.2% for the second.

First: COc1ccc(/C=N\N2CCOCC2)cc1OC1CCCC1
Second: COc1ccc(/C=N/NC(=O)c2cnn3c2NC(c2ccccc2)C3)cc1OC1CCCC1 (stereo not given)
The growth of the first is higher: 101% for the first, 83% for the second.

Compared with `CC(C)N1CCN(c2ccc(OC[C@H]3CO[C@](Cn4cncn4)(c4ccc(Cl)cc4Cl)O3)cc2)CC1`, `C[C@@H](Oc1cc(-c2cnn(C3CC4(CCCNC4)C3)c2)cnc1N)c1c(Cl)ccc(F)c1Cl` (stereo not given in full) is lower in growth: 73.8% for the first, 29.5% for the second.

Compared with `Oc1ccccc1/C=N/Nc1nc2ccccc2s1`, `NC1=NC(c2ccccc2OS(=O)(=O)c2ccc(Br)cc2)n2c(nc3ccccc32)N1` (stereo not given) is higher in growth: 45.3% for the first, 86.9% for the second.

Compared with `COc1ccc(C2OCC(C)(C)CO2)cc1OC`, `COc1cc(-c2ccc3cc(OC)c(OC)c(OC)c3c2)cc(OC)c1OC` is lower in growth: 94.8% for the first, 69% for the second.

First: Fc1ccccc1Nc1ccc2nnc(-c3ccncc3)n2n1
Second: Cc1nc2cc(Nc3nc(NCCO)nc(Nc4ccc(F)cc4)n3)ccc2n1Cc1ccccc1
The growth of the first is higher: 101% for the first, 86.3% for the second.

Compared with `O=[N+]([O-])c1ccc(O)c2ncccc12`, `CN1CCc2cccc3c2C1Cc1ccc(O)c(O)c1-3` (stereo not given) is higher in growth: 34.2% for the first, 99.9% for the second.

Going from `COc1ccc(C2=NOC(CC(=O)N(CCO)CCO)C2)cc1OC1CCCC1` (stereo not given) to `CCOC(=O)c1cn2c3c(cc(F)cc3c1=O)C(CC)c1ccccc1C2` (stereo not given), the growth falls from 97.5% to 83.8%.

Compared with `CCCCCCCC/C=C\CCCCCCCCOc1cccc(CC(=O)NCC[N+](C)(C)C)c1`, `CCCCNNC(=O)c1ccc(Br)cc1` is higher in growth: 46.2% for the first, 61.9% for the second.

First: CCOc1ccc(-c2cnnn2-c2nonc2-n2cccc2)cc1
Second: Clc1ccc(C2=Nc3cccc4cccc(c34)N2)cc1Cl
The growth of the first is lower: 17.6% for the first, 104% for the second.

Compared with `Cc1nn(CC(=O)O)c2c1C(=O)CC(C)(C)C2`, `COc1cc(/C=C/C(=O)CC(=O)/C=C/c2cc(Br)c(OC)c(OC)c2)cc(Br)c1OC` is lower in growth: 119% for the first, 105% for the second.

Compared with `COc1ccc(NC(=O)c2ccc3c(c2)nc(-c2ccc(Cl)cc2)n3-c2cc(C(C)(C)C)[nH]n2)cc1`, `COc1cc(C(F)(F)F)ccc1-c1cc(-c2ccc(F)cc2)n[nH]1` is lower in growth: 83.3% for the first, 80% for the second.

Compared with `NS(=O)(=O)c1cc(Br)c2c(c1)S(=O)(=O)NCN2`, `CC1=CN2C(=NC3=C(CCCC/C3=C\c3ccccc3)C2c2ccccc2)S1` (stereo not given) is lower in growth: 107% for the first, 96.5% for the second.

In the case of `Cc1ccc2c(c1)c(Sc1ccc(C(=O)NO)cc1)c1n2CN(C)CC1`, the growth is reported as 2.16% (active).
With `O=C1/C(=C/c2ccc(F)cc2)CN(Cc2cn(CCNc3ccnc4cc(Cl)ccc34)nn2)C/C1=C\c1ccc(F)cc1` the growth was -91.4% (active).
For `Cc1nc2cc(Nc3nc(Nc4ccc(F)cc4)nc(N4CCCC4)n3)ccc2n1Cc1ccccc1`, the growth was -70.9% (active).
`Cc1ccc(S(=O)(=O)N2C/C(=C\c3cc(F)cc(F)c3)C(=O)/C(=C/c3cc(F)cc(F)c3)C2)cc1` was tested, and the growth was -97.9% (active).
With `CCCCCCCCCCCCCCCC[N+]1(C)CCOCC1` the growth was -84.8% (active).

`Cc1ccccc1-n1nnc(C(=O)Nc2nc(-c3ccccc3)c(-c3ccccc3)s2)c1C` gave a growth of 76.6% [50 µM].
